# Results: the supplement of paper PMC10849652
# About 7,900 targets were measured; listed, in parts, are those with a hit and a random draw of the rest. About 0.6% of all pairs of compound and target were hits.
# Compound: C1=CC=C(C=C1)[C@H](COC2=CC3=C(C=C2)NC(=O)N3)NC(=O)C4=CC=CN(C4=O)CC5=CC(=C(C=C5)F)F
# Experiment: log2 fold change, soluble protein after heating vs DMSO (PISA); higher = thermal stabilisation; K562 cells, 10 uM, 30 min; active = over 0.2 and 3.5 SD of the protein, either way, in both replicates (recomputed)
# In short: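 Aliquots of K562 cells (2×10^6 cells/mL) treated with 10 μM compound for 30 min were heated for 3 min over 48°C-58°C. After pooling and extraction in PBS with 0.5% NP-40 at 4°C, soluble protein from a 21,000xg, 90 min spin was quantified by TMTpro 16plex LC-MS/MS with channel sums equalised. Thermal stability is expressed against control samples, from duplicates, as a log2 fold change.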
# Chain of UniProt P57081 (P57081 whole entry, looked up): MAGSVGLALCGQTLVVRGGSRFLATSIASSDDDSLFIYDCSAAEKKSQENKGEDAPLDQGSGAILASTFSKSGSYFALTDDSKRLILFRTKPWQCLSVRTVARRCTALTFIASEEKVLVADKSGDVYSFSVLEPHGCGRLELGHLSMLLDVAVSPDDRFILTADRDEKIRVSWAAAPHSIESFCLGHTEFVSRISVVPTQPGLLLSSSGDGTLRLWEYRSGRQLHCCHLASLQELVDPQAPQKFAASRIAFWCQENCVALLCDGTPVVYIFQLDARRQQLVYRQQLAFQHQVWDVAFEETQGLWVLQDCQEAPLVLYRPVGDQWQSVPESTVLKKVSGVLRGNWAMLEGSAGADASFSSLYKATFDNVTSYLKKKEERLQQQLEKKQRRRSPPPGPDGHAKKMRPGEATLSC
# Chain of UniProt Q9Y5Z9 (Q9Y5Z9 whole entry, looked up): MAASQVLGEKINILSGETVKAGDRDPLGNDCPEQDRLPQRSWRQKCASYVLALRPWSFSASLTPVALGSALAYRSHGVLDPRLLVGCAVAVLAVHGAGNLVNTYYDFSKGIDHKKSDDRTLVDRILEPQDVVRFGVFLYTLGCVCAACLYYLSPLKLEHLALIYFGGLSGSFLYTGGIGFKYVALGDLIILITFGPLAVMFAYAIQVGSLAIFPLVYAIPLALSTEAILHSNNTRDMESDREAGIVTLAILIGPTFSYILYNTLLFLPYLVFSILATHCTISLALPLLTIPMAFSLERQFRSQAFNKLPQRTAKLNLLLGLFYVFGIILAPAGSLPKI
# Chain of UniProt Q96JC1 (Q96JC1 whole entry, looked up): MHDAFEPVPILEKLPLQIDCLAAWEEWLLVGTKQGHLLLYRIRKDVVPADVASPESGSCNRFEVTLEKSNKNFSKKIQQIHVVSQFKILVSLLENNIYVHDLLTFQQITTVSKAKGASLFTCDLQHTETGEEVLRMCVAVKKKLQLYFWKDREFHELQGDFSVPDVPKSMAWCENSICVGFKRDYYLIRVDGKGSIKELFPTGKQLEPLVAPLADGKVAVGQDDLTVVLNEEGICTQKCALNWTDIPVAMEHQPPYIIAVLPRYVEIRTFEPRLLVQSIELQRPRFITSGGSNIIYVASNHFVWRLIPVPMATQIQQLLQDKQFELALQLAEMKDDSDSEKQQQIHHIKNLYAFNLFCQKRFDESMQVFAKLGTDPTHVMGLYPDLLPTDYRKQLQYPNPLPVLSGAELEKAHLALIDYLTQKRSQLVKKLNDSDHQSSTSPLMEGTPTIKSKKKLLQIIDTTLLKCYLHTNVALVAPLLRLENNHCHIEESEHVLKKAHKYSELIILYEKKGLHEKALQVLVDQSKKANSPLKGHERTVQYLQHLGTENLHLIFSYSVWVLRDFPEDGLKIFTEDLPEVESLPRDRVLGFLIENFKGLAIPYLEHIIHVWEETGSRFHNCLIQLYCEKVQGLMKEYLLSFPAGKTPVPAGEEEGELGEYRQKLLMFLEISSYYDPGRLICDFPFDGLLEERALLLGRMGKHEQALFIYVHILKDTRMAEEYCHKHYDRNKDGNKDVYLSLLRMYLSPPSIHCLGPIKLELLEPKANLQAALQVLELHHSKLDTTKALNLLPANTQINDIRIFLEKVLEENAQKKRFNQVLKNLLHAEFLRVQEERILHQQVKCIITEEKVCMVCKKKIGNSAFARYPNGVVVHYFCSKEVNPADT
# Chain of UniProt Q8IY95 (Q8IY95 whole entry, looked up): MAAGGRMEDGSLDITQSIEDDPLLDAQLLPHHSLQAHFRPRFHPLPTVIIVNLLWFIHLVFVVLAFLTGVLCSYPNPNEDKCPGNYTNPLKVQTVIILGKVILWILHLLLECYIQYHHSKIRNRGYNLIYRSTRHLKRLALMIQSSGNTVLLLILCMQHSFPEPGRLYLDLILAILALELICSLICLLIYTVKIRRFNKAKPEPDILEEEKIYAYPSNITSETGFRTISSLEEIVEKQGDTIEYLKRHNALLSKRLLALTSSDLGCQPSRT
# Chain of UniProt O60701 (O60701 whole entry, looked up): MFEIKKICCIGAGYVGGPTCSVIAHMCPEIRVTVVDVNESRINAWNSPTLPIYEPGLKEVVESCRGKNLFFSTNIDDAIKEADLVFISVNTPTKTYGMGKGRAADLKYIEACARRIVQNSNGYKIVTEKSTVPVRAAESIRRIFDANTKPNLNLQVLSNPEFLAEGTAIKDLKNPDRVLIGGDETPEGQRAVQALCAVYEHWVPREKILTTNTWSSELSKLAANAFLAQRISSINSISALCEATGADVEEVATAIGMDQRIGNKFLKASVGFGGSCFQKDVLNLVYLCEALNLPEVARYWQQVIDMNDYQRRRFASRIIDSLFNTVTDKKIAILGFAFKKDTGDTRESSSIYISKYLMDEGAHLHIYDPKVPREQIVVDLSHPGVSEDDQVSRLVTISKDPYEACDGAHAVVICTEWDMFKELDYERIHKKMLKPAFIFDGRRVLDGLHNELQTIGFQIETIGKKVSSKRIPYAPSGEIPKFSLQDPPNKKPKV
# Chain of UniProt Q15061 (Q15061 whole entry, looked up): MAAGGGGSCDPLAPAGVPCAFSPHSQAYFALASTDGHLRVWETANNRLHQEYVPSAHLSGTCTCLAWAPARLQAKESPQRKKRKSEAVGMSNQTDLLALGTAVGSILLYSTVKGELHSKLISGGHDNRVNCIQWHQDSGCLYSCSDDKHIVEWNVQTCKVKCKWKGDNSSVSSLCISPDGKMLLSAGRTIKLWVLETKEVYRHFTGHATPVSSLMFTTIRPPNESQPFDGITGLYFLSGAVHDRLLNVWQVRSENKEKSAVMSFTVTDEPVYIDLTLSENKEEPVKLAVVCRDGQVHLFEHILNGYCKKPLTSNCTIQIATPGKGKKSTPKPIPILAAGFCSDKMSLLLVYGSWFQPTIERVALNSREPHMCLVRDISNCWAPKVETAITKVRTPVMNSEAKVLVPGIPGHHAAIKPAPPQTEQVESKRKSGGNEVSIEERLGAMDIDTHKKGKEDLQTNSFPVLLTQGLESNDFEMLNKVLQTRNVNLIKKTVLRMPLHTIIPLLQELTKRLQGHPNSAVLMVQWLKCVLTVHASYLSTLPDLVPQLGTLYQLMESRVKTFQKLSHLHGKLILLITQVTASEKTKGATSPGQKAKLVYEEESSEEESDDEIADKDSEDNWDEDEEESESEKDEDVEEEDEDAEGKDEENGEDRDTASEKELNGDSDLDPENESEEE
# Chain of UniProt Q9Y4E6 (Q9Y4E6 whole entry, looked up): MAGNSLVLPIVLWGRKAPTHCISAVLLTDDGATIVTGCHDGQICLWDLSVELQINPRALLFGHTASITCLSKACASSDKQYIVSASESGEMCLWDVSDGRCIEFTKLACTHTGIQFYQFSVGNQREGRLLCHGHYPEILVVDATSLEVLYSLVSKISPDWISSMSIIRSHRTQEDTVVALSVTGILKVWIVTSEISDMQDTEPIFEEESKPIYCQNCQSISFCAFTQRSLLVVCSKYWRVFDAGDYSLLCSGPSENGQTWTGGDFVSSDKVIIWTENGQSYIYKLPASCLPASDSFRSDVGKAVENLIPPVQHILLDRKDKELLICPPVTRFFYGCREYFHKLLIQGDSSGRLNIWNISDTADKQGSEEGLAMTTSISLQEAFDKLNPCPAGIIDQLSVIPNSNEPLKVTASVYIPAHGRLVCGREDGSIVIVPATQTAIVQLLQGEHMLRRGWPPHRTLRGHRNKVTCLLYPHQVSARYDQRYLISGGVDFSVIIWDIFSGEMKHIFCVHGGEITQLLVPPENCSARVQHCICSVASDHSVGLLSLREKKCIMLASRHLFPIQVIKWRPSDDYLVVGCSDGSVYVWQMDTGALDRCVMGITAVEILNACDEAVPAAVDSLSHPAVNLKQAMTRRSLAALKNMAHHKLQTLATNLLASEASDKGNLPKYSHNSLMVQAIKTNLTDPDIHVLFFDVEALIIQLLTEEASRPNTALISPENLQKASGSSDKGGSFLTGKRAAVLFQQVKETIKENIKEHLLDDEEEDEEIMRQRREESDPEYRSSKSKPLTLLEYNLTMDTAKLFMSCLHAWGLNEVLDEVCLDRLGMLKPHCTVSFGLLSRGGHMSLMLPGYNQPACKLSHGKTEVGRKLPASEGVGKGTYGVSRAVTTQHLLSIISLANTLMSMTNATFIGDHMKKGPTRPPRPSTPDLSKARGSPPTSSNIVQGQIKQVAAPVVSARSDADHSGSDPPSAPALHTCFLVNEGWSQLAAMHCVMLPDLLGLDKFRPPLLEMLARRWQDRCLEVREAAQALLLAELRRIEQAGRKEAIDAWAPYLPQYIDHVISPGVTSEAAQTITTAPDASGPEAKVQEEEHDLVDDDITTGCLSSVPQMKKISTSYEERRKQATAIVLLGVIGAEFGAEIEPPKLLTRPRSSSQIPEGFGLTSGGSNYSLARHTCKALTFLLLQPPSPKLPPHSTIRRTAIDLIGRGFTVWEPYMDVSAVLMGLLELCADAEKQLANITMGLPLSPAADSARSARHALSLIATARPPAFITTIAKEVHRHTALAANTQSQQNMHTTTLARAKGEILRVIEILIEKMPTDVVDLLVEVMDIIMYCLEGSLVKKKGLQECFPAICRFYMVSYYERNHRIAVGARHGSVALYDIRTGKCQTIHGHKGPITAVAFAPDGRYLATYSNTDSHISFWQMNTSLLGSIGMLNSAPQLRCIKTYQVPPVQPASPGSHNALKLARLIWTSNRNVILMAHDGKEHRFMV
# Chain of UniProt P61960 (P61960 whole entry, looked up): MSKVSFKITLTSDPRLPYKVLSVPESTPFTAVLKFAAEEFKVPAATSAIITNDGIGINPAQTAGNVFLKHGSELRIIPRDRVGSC
# Chain of UniProt Q96DX7 (Q96DX7 whole entry, looked up): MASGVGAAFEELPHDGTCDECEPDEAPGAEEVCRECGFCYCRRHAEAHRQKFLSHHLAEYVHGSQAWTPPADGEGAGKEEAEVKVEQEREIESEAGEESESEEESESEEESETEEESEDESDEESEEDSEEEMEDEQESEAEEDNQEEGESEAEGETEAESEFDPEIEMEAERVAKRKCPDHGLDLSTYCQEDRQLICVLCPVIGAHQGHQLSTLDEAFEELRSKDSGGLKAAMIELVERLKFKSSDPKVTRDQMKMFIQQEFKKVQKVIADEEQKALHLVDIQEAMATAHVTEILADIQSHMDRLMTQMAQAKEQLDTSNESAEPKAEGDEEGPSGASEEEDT
row,Target,log2 fold change
1,WASH2P (UniProt Q6VEQ5),0.015 (inactive)
2,UBIAD1 (UniProt Q9Y5Z9),0.012 (inactive)
3,TRIM44 (UniProt Q96DX7),-0.027 (inactive)
4,TMEM189-UBE2V1 (UniProt I3L0A0),-0.047 (inactive)
5,WDR4 isoform 3 (UniProt P57081),-0.18 (inactive)
6,TNFRSF10A (UniProt O00220),0.033 (inactive)
7,USO1 isoform 2 (UniProt O60763),-0.007 (inactive)
8,WDR7 (UniProt Q9Y4E6),-0.037 (inactive)
9,TMEM177 (UniProt Q53S58),0.036 (inactive)
10,UBE3D (UniProt Q7Z6J8),0.034 (inactive)
11,UHRF1BP1 (UniProt Q6BDS2),-0.01 (inactive)
12,TRMT10C (UniProt Q7L0Y3),-0.018 (inactive)
13,TNFAIP8 isoform 4 (UniProt O95379),-0.021 (inactive)
14,UBXN8 (UniProt O00124),0.3 (inactive)
15,TRABD (UniProt Q9H4I3),0.005 (inactive)
16,UBE2J2 isoform 3 (UniProt Q8N2K1),0.003 (inactive)
17,TPM2 (UniProt P07951),-0.041 (inactive)
18,WDR47 (UniProt O94967),0.019 (inactive)

row,Target,log2 fold change
1,UCHL5 (UniProt Q9Y5K5),-0.048 (inactive)
2,UFM1 (UniProt P61960),-0.019 (inactive)
3,WDR4 (UniProt P57081),-0.074 (inactive)
4,VRK1 (UniProt Q99986),-0.13 (inactive)
5,WARS1 (UniProt G3V5U1),0.193 (inactive)
6,TMEM263 (UniProt Q8WUH6),-0.152 (inactive)
7,UGDH (UniProt O60701),0.025 (inactive)
8,UTP4 (UniProt Q969X6),0.009 (inactive)
9,WEE1 (UniProt P30291),0.116 (inactive)
10,VPS33A (UniProt Q96AX1),-0.039 (inactive)
11,VPS11 (UniProt Q9H270),-0.089 (inactive)
12,VPS39 (UniProt Q96JC1),-0.087 (inactive)
13,TMEM87B (UniProt Q96K49),0.04 (inactive)
14,TMEM192 (UniProt Q8IY95),0.02 (inactive)
15,WDR43 (UniProt Q15061),0.026 (inactive)
16,USP48 (UniProt Q86UV5),0 (inactive)
17,WARS1 (UniProt G3V3P2),0.095 (inactive)
